# Rows were chosen to be rich in hits. Some 4% of all compounds tested hit in one or more screens of this group.
# HIF-2a inh: blocks HIF-2a reporter activity. 786-0 RCC cells HIF-2a reporter, luciferase luminescence, overnight. inhibition, % at 18.8 µM. 360,000 tested, 0.72% active;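 active = inhibition of the luminescence signal of 40% or more relative to plate controls, in a single-dose primary screen at 18.75 µM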
# TWEAK-Fn14 inh: TWEAK-Fn14 signaling inhibition; TWEAK-stimulated Fn14 reporter cells, luciferase luminescence, 8 h; 360,000 tested, 2% active; AID 1159606; inhibition, % at 10 µM; in the data active = inhibition above about 50%
# Peg3 prom inh: reduces Peg3 promoter-driven luciferase expression in HeLa; 360,000 tested, 1.7% active; inhibition, % at 20 µM; AID 588405; HeLa PEG-Prom luciferase reporter, luminescence, overnight;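 active = inhibition of at least 50% at 20 µM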
# EBV LMP1 NFkB: reduces LMP1-driven NF-kappaB luciferase signal. inhibition, % at 12.5 µM. AID 504558. 350,000 tested, 0.69% active. LMP1-induced NF-kappaB luciferase reporter cells, luminescence; in the data active = inhibition above about 41%;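 note: 0% = neutral control wells and 100% = reference inhibitor control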
# MITF TRPM1 inh: MITF TRPM1 promoter inhibition in SK-MEL-5 cells; 330,000 tested, 0.83% active; SK-MEL-5 TRPM1 promoter luciferase, 24 h; inhibition, % at 12.5 µM;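 active = mean inhibition across replicates of 60% or more, whatever share of single replicates reaches that level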
# TROY signal inh: blocks TROY-dependent signaling in reporter cells; AID 1347056; 360,000 tested, 0.98% active; Q293 LMP1-TROYcd NF-kB luciferase reporter, 4 h; inhibition, % at 10 µM;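 active = compounds whose plate-normalised and pattern-corrected inhibition of the luciferase reporter signal at the single screening dose is 50% or more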
# * marks the source's active call; other numbers are inactive results; / = not tested or not shown.
SMILES,HIF-2a inh,TWEAK-Fn14 inh,Peg3 prom inh,EBV LMP1 NFkB,MITF TRPM1 inh,TROY signal inh
CC(/C=C/c1cccc([N+](=O)[O-])c1)=N/NC(=O)c1cccnc1,-3,1,-9,-5,7,7
O=C(c1ccco1)N1CCN(C(=O)c2ccco2)C1=S,35,51*,92*,-5,6,27
O=[N+]([O-])c1cc(-c2nc3nc4ccccc4nc3n2CCc2ccccc2)cc([N+](=O)[O-])c1,14,0,21,9,13,-8
CC1=C(C(=O)Nc2ccccc2)C(c2ccco2)C(C#N)=C(SCC(=O)OC(C)C)N1 (stereo not given),20,59*,9,-1,10,14
Cc1ccc(S(=O)(=O)N2C[C@@H]3[C@H]4CC[C@H](C4)[C@@H]3[C@@H](C)[C@@H]2c2cn(Cc3ccccc3)c3ccc(F)cc23)cc1,18,0,30,-3,5,-6
O=C1C=C(c2ccc(F)c(Cl)c2)C[C@@H](c2ccc(F)cc2)C1,-28,-26,-18,1,-12,-30
Cc1cccc(Nc2nc(-c3ccc4c(c3)OCCO4)cs2)c1,-148,70*,-245,-57,-80,66*
Cc1ccc(-n2nc(C(=O)NN)c(C)c(C#N)c2=O)cc1Cl,30,71*,-5,-2,14,46
CCCc1nc2oc3c(NCC4CCCO4)ncnc3c2c2c1COC(C)(C)C2 (stereo not given),10,7,27,-1,5,7
Cc1ccc(C(=O)N/C(=C/c2ccc(-c3ccc([N+](=O)[O-])cc3)o2)C(=O)NCCCN(C)C)cc1,-8,-17,109*,-8,15,-12
CC(=NNC(=O)CSCC(=O)NN=C(C)c1ccccc1)c1ccccc1,-5,1,3,-6,5,-4
COc1ccc(Br)cc1/C(C)=N/NC1=NCCN1,22,22,17,-1,13,18
CC(C)c1nc(Cl)c(C#N)c2c1CCC2,1,21,-13,6,-8,0
COc1cccc(NC(=O)Nc2nnc(CC(=O)Nc3ccccc3)s2)c1,10,51*,-10,4,-16,30
CC1C(=O)CC2C3(C)CCC2(C(C)C(=O)O)C(=O)C13 (stereo not given),9,14,15,/,/,-14
Cc1nn(-c2ccccc2)c(C)c1NC(=O)COC(=O)c1ccccc1OC(F)F,5,2,1,1,-1,51*
COc1ccc(C=CC(=O)c2ccc(OC)c(OC)c2)cc1O,-8,-9,-52,-4,/,4
COc1ccc(NCc2ccsc2)cc1,-83,-22,-65,-4,-38,-19
Cc1ccc(C(=O)CN(CCC(=O)O)S(=O)(=O)c2ccc([N+](=O)[O-])cc2)cc1,8,-9,-4,1,1,6
CSc1ccc(OC2(C)CCN(Cc3ccc4c(c3)OCCO4)C2)cc1 (stereo not given),-6,-10,-25,/,/,3
c1ccc(-c2noc(-c3ccc4ccccc4c3)n2)nc1,88*,105*,87*,82*,79*,86*
O=C(Nc1ccc2c(c1)OCCO2)Nc1ccc2c(c1)OCO2,-91,51*,-66,-5,-17,-13
CCCCCc1ccc(OCCOCCn2c[n+](C)c3ccccc32)c(CCCCC)c1,9,89*,105*,20,77*,52*
COCc1ccc(CN2CCC(C(=O)Nc3cccc(-c4cscn4)c3)CC2)o1,8,-1,9,-1,16,-5
CN(C)S(=O)(=O)N1CCc2ccc(NC(=O)c3ccc(C(F)(F)F)cc3)cc2C1,-120,35,-105,3,-8,1
SMILES,HIF-2a inh,TWEAK-Fn14 inh,Peg3 prom inh,EBV LMP1 NFkB,MITF TRPM1 inh,TROY signal inh
Cc1ccc(N=N/C(=C\O)C(=O)c2ccc(Cl)cc2)cc1,-220,-16,75*,-13,14,-41
O=C(C1=C(c2ccccc2)C(=O)c2ccccc2C1=O)c1ccccc1,-29,97*,92*,90*,64*,62*
CN(C)CCCn1c(=S)[nH]c2ccccc2c1=O,17,-3,-3,0,-5,9
CC12CCC(=O)C=C1CCC1C2CCC2(C)C(c3csc(N)n3)CCC12 (stereo not given),-27,57*,19,21,-14,51*
COC(=O)c1[nH]c2cccc(Cl)c2c1NC(=O)CN(C)C1CCCCC1,22,95*,14,3,11,-2
CC(C)(C)C(=O)Cn1ncc(N2CCCC2)c(Br)c1=O,-160,6,-168,-13,-41,-37
Fc1cccc(F)c1/C=N/NC(=S)Nc1cccnc1,-21,-11,-18,3,-9,-7
C=CCOC(=O)Nc1nc(CCNC(=O)OC(C)(C)C)c(C(=O)O)s1,-4,/,/,/,/,/
O=C(CN1C(=O)c2ccccc2S1(=O)=O)c1cccc(Br)c1,-13,99*,-26,4,40,80*
COC(=O)Cn1ncc2c(C)n(Cc3ccccc3)c(C)c2c1=O,-197,-10,-34,68*,-41,-43
O=C(CSc1nnc(-c2cccs2)n1C1CC1)NCC1CCCO1 (stereo not given),6,6,-7,7,5,-9
O=C(O)c1ccc(-c2nc(-c3ccccc3)c(-c3cccs3)[nH]2)cc1,19,-8,16,4,3,-16
CN1OC[C@@H]2CN(C(=O)CCc3ccccc3)[C@H](c3ccc(N4CCCCC4)cc3)C[C@@H]21,4,-5,0,/,/,-7
O=c1c2ccc(Cl)cc2nc(-c2cccc(C(F)(F)F)c2)n1O,26,0,52*,17,47,30
COc1ccc(C2Nc3ccc4ccccc4c3-c3c2c(=O)oc2ccccc32)cc1 (stereo not given),-14,2,57*,-74,6,35
O=C(CSc1nnc2ccccn12)NC(=O)Cc1ccccc1,10,52*,3,6,1,0
CN(CC(=O)Nc1cccc(F)c1)CC(=O)Nc1cccc(S(=O)(=O)N(C)c2ccccc2)c1,1,21,42,1,8,12
COC(=O)N1C(=O)[C@@](c2ccccc2)(C(C)C)N1C(=O)OC,11,61*,29,7,3,19
COc1ccccc1C(=O)Nc1nc2cc3c(cc2s1)OCCO3,-230,11,-234,-33,-13,-11
Cc1nn(-c2ccccc2)c(C)c1/C=N/NC(=O)CSc1nnc(SCc2ccc(Cl)cc2)s1,-164,83*,-138,-28,-2,18
COc1ccccc1NS(=O)(=O)c1ccc(C)c(C(=O)NCCCN2CCCC2=O)c1,5,7,-12,1,13,-11
COCCN(C(=O)c1csnn1)C(C(=O)NC1CCCC1)c1ccc(C)cc1 (stereo not given),2,-5,8,-18,-3,-1
COc1ccc(N=C(C)C2C(=O)c3ccccc3C2=O)cc1,-64,64*,-131,/,/,16
COC(=O)C1=C(C)N(Cc2ccccc2)C(=NCCc2c[nH]c3ccccc23)N[C@H]1c1cccc(F)c1,3,2,102*,-1,46,7

# Screens: PubChem, several laboratories
